MCF10A rereplic = A quantitative high throughput screen for small molecules that induce DNA re-replication in MCF 10a normal breast cells; MCF 10A DNA re-replication, Hoechst nuclear intensity, 48 h; Potency, µM (series often up to 46.1 µM), without a hit: at the top dose activity, positive = re-replication, most hits filed as activators; 350,000 tested, 2.9% active; AID 624296, 2012; also: % of control where 0% means no effect; nearly all actives have a fitted effect of over 50% in size
HT1080 IDH1KD tx = qHTS for induction of synthetic lethality in tumor cells producing 2HG: qHTS for the HT-1080-IDH1KD cell line; 360,000 tested, 2% active; HT-1080 IDH1 knockdown viability, ATP luminescence, 48 h; Potency, µM (titrated, usually from 46.1 µM), for inactives: top-dose activity, negative = toxicity, hits mostly cytotoxic;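 also: 0% = DMSO wells and -100% = cell-free medium wells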
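After a 2 h attachment period, IDH1KD HT-1080 cells took pin-transferred compound for 48 h at 37 °C; ATP-based luminescence after 10 min room-temperature reagent incubation reported viability.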
HT1080-NT tox = qHTS for induction of synthetic lethality in tumor cells producing 2HG: qHTS for the HT-1080-NT fibrosarcoma cell line | 360,000 tested, 1.6% active | Potency, µM (doses to about 46.1 µM), for the others: at the highest dose activity, negative = less viability, most hits filed as cytotoxic | HT-1080-NT fibrosarcoma viability, CellTiter-Glo ATP luminescence, 48 h | AID 686970, 2013;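 also: NT is the 2HG producing partner of a matched IDH1 knockdown line; 0% = DMSO-treated cells and -100% = media-only wells without cells; nearly all actives have a fitted effect of over 55% in size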
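Fibrosarcoma NT cells, 750 per well in 5% FBS RPMI, were exposed to compound for 48 hours. Viability: CellTiter-Glo luminescence.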
SW480 rerep = A quantitative high throughput screen for small molecules that induce DNA re-replication in SW480 colon adenocarcinoma cells. SW480 DNA re-replication, Hoechst DNA content imaging, 48 h. Potency, µM (top dose mostly 46.1 µM), without a hit: top-dose re-replication activation, usual class: activators. 340,000 tested, 1.8% active. AID 624297, 2012; also: % of control where 0% means no effect; nearly all actives have a fitted effect of over 55% in size
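First, 250 cells per well were seeded. Next, compound or vehicle (23 nL) was pinned in, plates sat 48 hr at 37 C. Finally Hoechst was added for 40 min before fluorescence scanning.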
KB-3-1 tox = qHTS assay for MDR1-selective chemotherapeutics: Primary screen using the parental adenocarcinoma cell KB-3-1; KB-3-1 viability, CellTiter-Glo ATP luminescence, 72 h; Potency, µM (series often up to 46.1 µM), actives largely listed as cytotoxic; 400,000 tested, 1.4% active; AID 1347075, 2019; also: % is scaled to controls: 0 for no effect and ±100 for the full control effect; nearly all actives have a fitted effect of over 60% in size
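Viability of parental KB-3-1 cells, measured by CellTiter-Glo luminescence, followed a 72 h incubation at 37 °C with pinned compounds in phenol-red-free DMEM containing 10% FBS.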
KB-V1 MDR tox = qHTS assay for MDR1-selective chemotherapeutics: Primary screen using the drug-selected MDR subline cells KB-V1 | AID 1347076, 2019 | Potency, µM (titrated, usually from 46.1 µM), hits mostly cytotoxic | 400,000 tested, 3.4% active | KB-V1 MDR cells viability, CellTiter-Glo, 72 h; also: % is scaled to controls: 0 for no effect and ±100 for the full control effect; nearly all actives have a fitted effect of over 60% in size
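Luminescent ATP read-out (CellTiter-Glo, 10 min) measures survival of drug-selected KB-V1 MDR cells after 72 h, 37 degrees C compound exposure. Medium: phenol-red-free DMEM, 10% FBS. Values from fitted concentration-response curves.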
Active calls of the source: *; i = inactive; ? = inconclusive; . = not tested or not shown; [ ] = dose if it differs, or a comment. Compounds with a hit are over-represented: about 7.9% of the library has one in this group of screens. Calls follow the shape of the dose curve; as a rule, active = well fitted curve in the direction sought with a large enough effect; inconclusive = small, poorly fitted or top-dose-only effect, or another doubt; inactive = no such curve, though single readings can be large; an effect the other way counts as inactive or inconclusive. Potency is read from the fitted curve at half-maximal effect.

SMILES	MCF10A rereplic	HT1080 IDH1KD tx	HT1080-NT tox	SW480 rerep	KB-3-1 tox	KB-V1 MDR tox
CCOc1ccc(CN(C)C(=O)CCl)cc1	?	?	?	16.4µM*	?	?
COc1cc2c(cc1OC)C(c1cccs1)N(C(=O)c1cccnc1)CC2 (stereo unspecified)	?	?	-28.4%	5.17µM*	5.8µM*	?
N#C/C(=C/c1ccc(N2CCCCC2)o1)c1cccc(F)c1	7.31µM*	3.98µM*	?	8.2µM*	i	i
COc1cc(/C=C2\C(=N)N3N=C(S(C)(=O)=O)SC3=NC2=O)cc(OC)c1OCCOc1ccccc1C	-9.9%	14.3%	19.9%	-5.3%	i	i
O=C(c1cc(-c2ccc(Cl)c(Cl)c2)on1)N1CCCCC1	-9.3%	9.8%	19.9%	0.2%	i	14.6µM*
CC(=O)Nc1ccc(N(C(=O)Cc2c[nH]c3ccccc23)C(C(=O)NC2CCCCC2)c2ccco2)cc1 (stereo unspecified)	2.9%	-9.7%	-7.7%	0.9%	i	i
Nc1cccc([N+](=O)[O-])c1	2.9%	-2.9%	5.9%	-14.7%	i	?
CCCCN(C)CCNC(=S)Nc1ccc2nc(N3CCN(CC)CC3)cc(C)c2c1	?	29.1µM*	18.4µM*	?	i	i
CC(C)C[C@@H](CN1CCCC1CN1C(=S)NC[C@@H]1Cc1ccc(O)cc1)N1C[C@H](Cc2ccc(O)cc2)N(CC2CCCCC2)C1=S (stereo partly specified)	7.31µM*	?	18.4µM*	?	?	?
Cc1cccc(C(=O)Nc2ccc(C(=O)/C=C/c3ccncc3)cc2)c1	?	?	?	?	?	i
CC(=O)N1CCc2c(sc(NC(=O)c3ccc([N+](=O)[O-])o3)c2C#N)C1	1.46µM*	2.91µM*	1.84µM*	2.31µM*	?	i
COC(=O)C1=NN(C(=O)c2cccc(Cl)c2)C(O)(C(C)(C)C)C1 (stereo unspecified)	?	13.8%	10.7%	-11.7%	i	i
CCc1ccc(-c2cc3c(=O)n(CC(=O)NCCN4CCCCC4C)nc(C)n3n2)cc1 (stereo unspecified)	?	-0.7%	-3.5%	18.4µM*	?	i
Cc1ccc(-c2cc3nc(C)cc(NCc4ccco4)n3n2)cc1	5.17µM*	-16.9%	?	?	i	14.6µM*
CCOC(=O)N1CCC(NC(=O)C2CCCN(Cc3nc(-c4cccc(C)c4)oc3C)C2)CC1 (stereo unspecified)	?	?	?	0.4%	i	?
CC(=O)c1sc(N/N=C\c2cccc(Br)c2)nc1C	13µM*	?	-22.1%	10.6%	i	?
O=C1C=C(Nc2ccc(Cl)cc2)CC(c2ccccc2)C1 (stereo unspecified)	16.4µM*	9.2µM*	11.6µM*	?	?	?
COc1ccccc1C(=O)/C=C/c1ccc(N2CCCCC2)c([N+](=O)[O-])c1	6.51µM*	?	?	18.4µM*	?	10.3µM*
CCC(C)c1ccc(NC(=O)Nc2cnccn2)cc1 (stereo unspecified)	5.8µM*	8.2µM*	?	3.26µM*	3.26µM*	?
CCCc1nnc(NC(=O)Nc2ccccc2OC)s1	-0.4%	12.3%	1.6%	0.6%	i	18.4µM*
C=CCn1c(-c2cccn(Cc3cccc(Cl)c3)c2=O)n[nH]c1=S	5.8%	-3.6%	-4.6%	-4.1%	i	23.1µM*
O=C(NC1CCOCC1)C1CCC(=O)N(Cc2ccc(Cl)cc2)C1 (stereo unspecified)	9.4%	-2.3%	2.8%	9.2µM*	?	i
CCN(CC)CCNC(=O)c1ccc(NC(=O)c2ccc(COc3ccccc3)cc2)cc1	?	?	-10.0%	?	?	i
CNC(=S)N1N=C(c2cccs2)CC1c1ccc(OC)cc1 (stereo unspecified)	?	-16.8%	-15.0%	-3.1%	i	i
CC1CN(c2ccccn2)C(C)CN1C(=S)Nc1ccccc1 (stereo unspecified)	-1.2%	22.6%	11.0%	-2.9%	i	23.1µM*
SMILES	MCF10A rereplic	HT1080 IDH1KD tx	HT1080-NT tox	SW480 rerep	KB-3-1 tox	KB-V1 MDR tox
Cc1cccc2sc(NNC(=O)c3ccc(S(=O)(=O)N4CCCC(C)C4)cc3)nc12 (stereo unspecified)	?	20.6µM*	?	7.31µM*	5.17µM*	i
C[C@@]12C(=O)Nc3ccc(Br)cc3C(=O)N1[C@H]1c3cc(Br)ccc3OC[C@@H]1[C@@H]2c1ccccc1	-87.8%	-17.9%	?	?	i	i
CC(=O)Oc1ccccc1C(=O)Nc1ccccc1	?	.	.	-30.6%	i	i
CNC(=O)c1c[nH]c2ccc(S(=O)(=O)Nc3ccccc3F)cc2c1=O	7.0%	-1.0%	-17.6%	-19.9%	i	i
OC1(c2ccccc2)CCN(Cc2ccccc2)C2CCCCC21 (stereo unspecified)	11.5%	-11.1%	-12.6%	-35.4%	i	23.1µM*
CCOC(=O)CSC1=C(C#N)C(c2ccc3c(c2)OCO3)CC(=O)N1 (stereo unspecified)	?	9.2µM*	16.4µM*	?	7.31µM*	?
Cc1nnc(C)c2c(C)n(-c3ccccc3N)c(C)c12	1.5%	0.0%	-17.3%	20.6µM*	i	i
Cc1ccc(OCCCCN2CCc3ccccc3C2)cc1	14.6µM*	?	-19.2%	-1.5%	?	i
CC(C)(C)NC(=O)CSc1nc(N)cc(=O)[nH]1	-0.2%	-17.9%	5.1%	-6.6%	i	i
O=C(/C=C/c1ccccc1)NC(=S)Nc1ccccc1	-10.9%	1.1%	-6.1%	?	i	?
CN1CCc2c(OCC(=O)N3CCCc4ccccc43)cccc2C1=O	8.6%	0.6%	-6.1%	?	i	?
CCOC(=O)N1CCN(C(=O)c2ccc(N(Cc3ccc(Cl)cc3)S(C)(=O)=O)cc2)CC1	5.2%	-5.1%	3.8%	1.0%	i	i
COc1ccc(NC(=O)COC(=O)CC2CCCC2)cc1	-5.0%	-27.3%	-18.3%	-7.3%	i	i
Cn1cccc1Cc1nnc(SCC(=O)Nc2cccc(F)c2)n1CCc1ccccc1	14.2%	-14.2%	-1.1%	-1.1%	i	i
Cc1ccn2c(=O)nc(SCC(=O)Nc3cc(C)on3)nc2c1	?	12.4%	7.6%	-8.3%	i	i
CS(=O)(=O)c1ccc(C(=O)OCC(=O)Nc2cccnc2Cl)cc1[N+](=O)[O-]	3.66µM*	?	-27.9%	?	?	i
